Laboratory results reported in PubChem BioAssay (NCATS).

Test: qHTS profiling for inhibitors of Plasmodium falciparum (3D7) proliferation (AID 743322);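 note: infected erythrocytes exposed to compound for 72 h before lysis; 100% = DMSO vehicle wells and 0% = 0.29 µM artemisinin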
Details: P. falciparum 3D7 proliferation; at 28.7 µM (top of the series)
Procedure, shortened: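 Erythrocytes infected with P. falciparum (0.3% parasitemia, 2.5% hematocrit) incubated with compounds 72 h at 37 C, 5% CO2. Lysis with saponin/Triton buffer containing SYBR Green I, overnight at room temperature in the dark; DNA fluorescence (485/535 nm) normalised to 0.29 uM artemisinin and DMSO.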

Compound | remaining parasite growth % (stronger effect = lower value)
CCc1ccc(OCc2ccccc2C(=O)Nc2ccc3nc(C)cc(N)c3c2)cc1 | -0.867%
C[C@@H]1CCN(C(=O)CC#N)C[C@H]1N(C)c1ncnc2[nH]ccc12 | 89.8%
CC[C@H]1OC(=O)[C@H](C)[C@@H](O[C@H]2C[C@@](C)(OC)[C@@H](O)[C@H](C)O2)[C@H](C)[C@@H](O[C@@H]2O[C@H](C)C[C@H](N(C)C)[C@@H]2O)[C@](C)(O)C[C@@H](C)CN(C)[C@H](C)[C@@H](O)[C@]1(C)O | 11.3%

Test: qHTS profiling for inhibitors of Plasmodium falciparum (DD2) proliferation (AID 743323)
Details: lower = more inhibition; at 28.7 µM (top of the series)
Procedure, shortened: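 Parasite DNA quantified by SYBR Green fluorescence (ex 485, em 535 nm) after saponin/Triton lysis and overnight dark incubation. Cultures: 0.3% parasitemia, 2.5% hematocrit, 72 h, 37 C; data scaled between DMSO and 0.29 uM artemisinin.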

Compound | activity, percent of control
CCc1ccc(OCc2ccccc2C(=O)Nc2ccc3nc(C)cc(N)c3c2)cc1 | 0.0556%
C[C@@H]1CCN(C(=O)CC#N)C[C@H]1N(C)c1ncnc2[nH]ccc12 | 90.1%
CC[C@H]1OC(=O)[C@H](C)[C@@H](O[C@H]2C[C@@](C)(OC)[C@@H](O)[C@H](C)O2)[C@H](C)[C@@H](O[C@@H]2O[C@H](C)C[C@H](N(C)C)[C@@H]2O)[C@](C)(O)C[C@@H](C)CN(C)[C@H](C)[C@@H](O)[C@]1(C)O | 19.2%

Test: qHTS profiling for inhibitors of Plasmodium falciparum (HB3) proliferation (AID 743324);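 note: 100% = DMSO vehicle wells and 0% = artemisinin-treated control wells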
Details: Plasmodium falciparum HB3 blood-stage proliferation; at 28.7 µM (top of the series)
Procedure, shortened: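 P. falciparum HB3 grown in erythrocytes (0.3% parasitemia, 2.5% hematocrit final) with compound for 72 h at 37 C, 5% CO2. Parasite DNA detected by SYBR Green after saponin/triton lysis overnight; normalized to 0.29 uM artemisinin and DMSO.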

Compound | remaining proliferation (% of control), lower = more inhibition
CCc1ccc(OCc2ccccc2C(=O)Nc2ccc3nc(C)cc(N)c3c2)cc1 | 0.0187%
C[C@@H]1CCN(C(=O)CC#N)C[C@H]1N(C)c1ncnc2[nH]ccc12 | 56.2%
CC[C@H]1OC(=O)[C@H](C)[C@@H](O[C@H]2C[C@@](C)(OC)[C@@H](O)[C@H](C)O2)[C@H](C)[C@@H](O[C@@H]2O[C@H](C)C[C@H](N(C)C)[C@@H]2O)[C@](C)(O)C[C@@H](C)CN(C)[C@H](C)[C@@H](O)[C@]1(C)O | 31.5%
